D2 PAM-1 = positively modulates the human D2 dopamine receptor allosterically. potentiation, % at 10 µM. AID 485347. 340,000 tested, 0.34% active. HEK293 T-REx D2, calcium flux, EC20 dopamine potentiation. P14416;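 active = potentiation over 3 SD above the plate norm, cut at about 30% in these data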; note: 0% is about no effect
Target sequence (P14416 whole entry, looked up): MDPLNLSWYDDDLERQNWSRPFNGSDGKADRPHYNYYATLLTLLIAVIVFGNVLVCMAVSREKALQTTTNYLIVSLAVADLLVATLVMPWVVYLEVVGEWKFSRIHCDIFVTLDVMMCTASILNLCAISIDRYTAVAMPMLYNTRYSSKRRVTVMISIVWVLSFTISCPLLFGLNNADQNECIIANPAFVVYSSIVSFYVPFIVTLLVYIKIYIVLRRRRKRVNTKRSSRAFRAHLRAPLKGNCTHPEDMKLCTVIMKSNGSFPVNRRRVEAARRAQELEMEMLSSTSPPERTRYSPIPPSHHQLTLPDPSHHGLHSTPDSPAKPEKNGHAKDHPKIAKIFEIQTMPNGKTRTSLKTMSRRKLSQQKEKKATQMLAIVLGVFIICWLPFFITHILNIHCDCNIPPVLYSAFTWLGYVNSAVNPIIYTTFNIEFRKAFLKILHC
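Using a no-wash calcium dye in inducible, force-coupled HEK293 Trex cells expressing D2, we tracked fluorescence each second for 180 s after compound, then for 180 s after EC20 dopamine to detect augmented signalling.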
D2 PAM-2 = potentiates the human D2 dopamine receptor allosterically | P14416 | DiscoveRx D2 beta-arrestin cells, luminescence, 90 min; 100% = 57 uM dopamine signal | potentiation, % (no concentration beside the values) | 360,000 tested, 0.23% active | AID 624464; in the data active = potentiation above about 50%; inconclusive = mostly about 30% to 49%
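PathHunter D2 cells, attached overnight at 37 deg C, received compound in DMSO plus dopamine at EC20 (50 nM final) for 90 min at 37 deg C. Beta-arrestin recruitment was read as luminescence after 1 h with detection reagent at ambient temperature.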
D2 ag-1 = activates the human D2 dopamine receptor | 360,000 tested, 0.084% active | DiscoveRx PathHunter D2 beta-arrestin, luminescence, 90 min; 100% = 57 uM dopamine signal | P14416 | activation, % (concentration not given with the values); in the data active = activation above about 40%; inconclusive = between about 15% and that limit
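DiscoveRx PathHunter D2 beta-arrestin cells (2,100/well) attached overnight, then compound-stimulated 90 min at 37 C in HBSS/10 mM HEPES/0.1% Tween-20 buffer; beta-galactosidase complementation read by luminescence after 1 h at ambient temperature. Dopamine 57 uM final (EC100) as control.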
D2 antag = D2 dopamine receptor (human) antagonism | P14416 | HEK293 TREx D2 cells, calcium flux, dopamine EC80 | inhibition, % at 10 µM | 340,000 tested, 2% active | AID 485344; in the data active = inhibition above about 30%; inactive = below that, where a call was filed; note: 0% is about no effect
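Compounds are added to dye-loaded, induced HEK293 T-REx cells coupled to calcium release via D2; after a 3 min kinetic read an EC80 dopamine stimulus is given and fluorescence is recorded for 3 more min.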
D2 ag-2 = agonists of human D2 dopamine receptor | P14416 | HEK293 T-REx D2 cells, calcium flux agonist mode | activation, % at 2 µM | 340,000 tested, 0.53% active;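 active = activation over 3 SD above normal in the single-dose calcium agonist read, cut at about 30% in these data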; note: 0% is about no effect
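Calcium-flux readout, 1 cycle/sec over 180 s following compound pin transfer, in inducible HEK293 Trex D2 cells (force-coupled); dopamine controls included. Positive calcium responses during this window marked compounds as potential agonists.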
D3 ag = D3 receptor agonism confirmed, beta-arrestin readout. shares compounds with D2 ag-2. DiscoveRx D3 beta-arrestin cells, luminescence, 90 min. Potency, µM (top dose mostly 76.9 µM), for the others: at the top dose activation, hits mostly activators. 2,300 tested, 4% active;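 note: potency is the fitted concentration of half-maximal effect; 100% = dopamine control response; nearly all actives have a fitted effect of over 70% in size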
D2 ag-3 = counter-screen for D3 agonists: human D2 dopamine receptor agonism; shares compounds with D2 ag-2; DiscoveRx PathHunter D2 beta-arrestin, luminescence, 90 min; response scale: percent relative to full dopamine signal; Potency, µM (doses to about 76.9 µM), inactives show top-dose activation, hits mostly activators; 2,300 tested, 5.9% active; note: potency is the fitted concentration of half-maximal effect; % of control where 0% means no effect; nearly all actives have a fitted effect of over 70% in size
Numbers without * were called inactive. Most compounds without a hit are left out; they make up all but 2.4% or so of the library. Unless noted, calls come from the whole dose curve; as a rule, active = well fitted activation curve with a large enough effect; inconclusive = small, poorly fitted or top-dose-only effect; inactive = flat fitted curve, though single readings scatter.

How did COc1ccc(C)cc1NC(=S)N1CCN(c2ccccn2)CC1 do in these assays?
D2 PAM-1: -22.6; D2 PAM-2: -0.2; D2 ag-1: -1.3; D2 antag: -3.4; D2 ag-2: 56.6*; D3 ag: -3.5%; D2 ag-3: -0.5%

What do the screens show for `CC(=O)Nc1ccc(Nc2nc3c(S(=O)(=O)c4cccc(Cl)c4)nnn3c3ccsc23)cc1`?
D2 PAM-1: -2.6; D2 ag-2: 0.4

How did CC(=O)Nc1ccc(C(=O)OCCCOC(=O)c2ccc(NC(C)=O)cc2)cc1 do in these assays?
D2 PAM-1: -13.8; D2 PAM-2: -13.2; D2 ag-1: -1.0; D2 antag: 14.6; D2 ag-2: 76.4*; D3 ag: -4.9%; D2 ag-3: -4.0%

How did COc1ccc(C(=O)N2CCC(N3CCN(c4ccccc4)CC3)CC2)cc1OC do in these assays?
D2 PAM-1: -12.1; D2 PAM-2: -20.8; D2 ag-1: 6.0; D2 antag: 25.8; D2 ag-2: 40.8*; D3 ag: 12.1%; D2 ag-3: 17.5%

What do the screens show for `CCCS(=O)(=O)Nc1cccc(-c2cn3ccc(C)cc3n2)c1`?
D2 PAM-1: -4.2; D2 ag-2: -0.8

How did Cc1ccccc1CNC(=O)C1CCN(S(=O)(=O)Cc2ccccc2)CC1 do in these assays?
D2 PAM-1: 6.1; D2 ag-2: 1.9

How did COC(=O)CCN(C(=O)C12CC3CC(CC(C3)C1)C2)c1ccccn1 do in these assays?
D2 PAM-1: -19.5; D2 PAM-2: inconclusive; D2 ag-1: inconclusive; D2 antag: 33.0*; D2 ag-2: 69.1*; D3 ag: -3.6%; D2 ag-3: inconclusive

How did COc1cccc(-n2c(=O)c3sc4ccccc4c3n(CC(=O)Nc3ccc(F)cc3F)c2=O)c1 do in these assays?
D2 ag-2: 1.1

How did COc1ccc(N2C(=O)C(CC(=O)Nc3ccc(F)cc3)N(Cc3ccc4c(c3)OCO4)C2=O)cc1 (stereo not drawn) do in these assays?
D2 PAM-1: -22.5; D2 ag-2: 0.3

Results for COc1ccc2c(c1)[nH]c1c(=O)n(Cc3ccco3)cnc12 ?
D2 PAM-1: -17.8; D2 PAM-2: -4.0; D2 ag-1: -2.8; D2 antag: 0.6; D2 ag-2: 31.5*; D3 ag: -7.4%; D2 ag-3: -3.5%

What do the screens show for `CCN1CC2=C(OC(N)=C(C#N)C2c2cccs2)/C(=C\c2cccs2)C1` (stereo not drawn)?
D2 PAM-1: -23.3; D2 PAM-2: -21.5; D2 ag-1: 0.4; D2 antag: 27.4; D2 ag-2: 41.1*; D3 ag: -10.9%; D2 ag-3: -1.9%

How did O=S(=O)(NCC1CCCN(Cc2ccccc2O)C1)c1cccc2cccnc12 (stereo not drawn) do in these assays?
D2 PAM-1: -21.0; D2 PAM-2: -36.5; D2 ag-1: -3.0; D2 antag: 18.1; D2 ag-2: 48.5*; D3 ag: -5.7%; D2 ag-3: 0.5%

What do the screens show for `CCN(CC)C(=O)Cn1c(SCC(=O)Nc2ccc(F)cc2)nc2ccccc21`?
D2 PAM-1: -1.5; D2 ag-2: 1.2

What do the screens show for `O=C(CN(Cc1ccc(F)cc1)C(=O)CNS(=O)(=O)c1ccc(F)cc1)NCC1CCCO1` (stereo not drawn)?
D2 PAM-1: -0.6; D2 PAM-2: 4.0; D2 ag-1: 2.6; D2 antag: 9.2; D2 ag-2: 3.5; D3 ag: 1.1%; D2 ag-3: -0.8%

How did CC(CCc1ccc(O)cc1)N1CCC(Oc2ccc(C(=O)N3CCCC3)cc2)CC1 (stereo not drawn) do in these assays?
D2 PAM-1: -20.7; D2 PAM-2: -12.3; D2 ag-1: 12.8; D2 antag: 39.1*; D2 ag-2: 59.8*; D3 ag: inconclusive; D2 ag-3: 18.1%

How did COc1ccc(OCC(=O)N/N=C\c2ccco2)cc1 do in these assays?
D2 PAM-1: -1.5; D2 PAM-2: 3.5; D2 ag-1: 3.0; D2 antag: -0.8; D2 ag-2: 0.1

How did O=C(CN1CCN(c2ncccn2)CC1)NCc1ccc2c(c1)OCO2 do in these assays?
D2 PAM-1: -22.6; D2 PAM-2: 1.2; D2 ag-1: inconclusive; D2 antag: 37.1*; D2 ag-2: 55.5*; D3 ag: 1.9%; D2 ag-3: 19.2%

What do the screens show for `COc1cc(OC)cc(C(=O)N2CCC(N3CCN(c4ccccc4)CC3)CC2)c1`?
D2 PAM-1: -15.3; D2 PAM-2: -26.7; D2 ag-1: 3.9; D2 antag: 37.1*; D2 ag-2: 43.1*; D3 ag: 26.8%; D2 ag-3: 23.0%

Results for COc1ccc(/C=C/C(=O)NC(=S)NN2CCCCC2c2cccnc2)cc1OC (stereo not drawn) ?
D2 PAM-1: -18.9; D2 PAM-2: -7.5; D2 ag-1: -1.6; D2 antag: -4.4; D2 ag-2: 49.0*; D3 ag: 4.0%; D2 ag-3: 1.8%

What do the screens show for `Cn1c(=O)c(C(=O)COC(=O)c2cc(C(F)(F)F)nc3ccccc23)c(N)n(Cc2ccccc2)c1=O`?
D2 PAM-1: -0.8; D2 antag: 5.0; D2 ag-2: 1.1

What do the screens show for `OC(COc1ccc2ccccc2c1)CN1CCN(c2ccc(F)cc2)CC1` (stereo not drawn)?
D2 PAM-1: -27.2; D2 PAM-2: 3.7; D2 ag-1: 0.8; D2 antag: 20.2; D2 ag-2: 52.8*; D3 ag: inconclusive; D2 ag-3: 29.8%

Results for O=C(OCCN1C(=O)c2cccc3c(N4CCOCC4)ccc(c23)C1=O)c1ccc(Cl)cc1 ?
D2 PAM-1: -1.9; D2 PAM-2: -22.2; D2 ag-1: -2.4; D2 antag: 3.9; D2 ag-2: 70.5*; D3 ag: 5.1%; D2 ag-3: 1.1%

Results for CC(C)C(=O)NNC(=O)CN1CCN(c2nc(-c3ccccc3)cs2)CC1 ?
D2 PAM-1: 2.5; D2 PAM-2: -2.2; D2 ag-1: -3.1; D2 antag: -0.6; D2 ag-2: 1.6

How did CCCN1C(=O)/C(=C/c2ccc(N3CCOCC3)cc2)NC1=S do in these assays?
D2 PAM-2: -13.5; D2 ag-1: -4.7; D2 antag: 0.6; D2 ag-2: 23.6

Results for CC(=O)Nc1ccc(OCC(O)CN2CCN(c3ccc(F)cc3)CC2)cc1 (stereo not drawn) ?
D2 PAM-1: -29.0; D2 PAM-2: -21.1; D2 ag-1: 10.1; D2 antag: 44.6*; D2 ag-2: 68.9*; D3 ag: 14.5%; D2 ag-3: 12.2%

Results for Cc1ccc2[nH]c(=O)c(CN(Cc3ccco3)C(=O)c3ccncc3)cc2c1 ?
D2 PAM-1: -0.1; D2 PAM-2: -2.0; D2 ag-1: 0.1; D2 antag: -1.7; D2 ag-2: 0.3
